ELG1 DNA repair – ELG1-dependent DNA repair inhibition | HEK293T ELG1-luciferase reporter, luminescence, 16 h; DNA damage induced by 5-fluorouridine | Potency, µM (top dose mostly 46.1 µM), for the others: at the top dose activity change, negative = inhibition, usual class: inhibitors | actives 2.3% (n = 330,000) | AID 504467; note: potency is the fitted concentration of half-maximal effect; nearly all actives have a fitted effect of over 55% in size
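5-Fluorouridine DNA damage + compound/DMSO, 2,000 cells/well, 16 h, 37 °C/5% CO2. ONE-Glo, 30 min RT, luminescence. Readout = decrease in reporter signal.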
IL-1B inflam inh – blocks inflammasome-driven IL-1 beta release; THP-1 LPS/ATP IL-1B secretion, AlphaLISA, 16 h; hits give low values; activity change, % at 57.5 µM; actives 4.7% (n = 360,000); in the data active = activity change below about -50%; inconclusive = mostly about -30% to -49%
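THP-1 cells pretreated 1 hr with compounds (up to 57.5 uM final), then stimulated with LPS (250 ng/mL final) plus ATP (1.25 mM final); secreted IL-1B measured by AlphaLISA after 16 hr, decreased signal indicating inhibition.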
TDP1 cell noCPT – qHTS for Inhibitors of human tyrosyl-DNA phosphodiesterase 1 (TDP1): qHTS in cells in absence of CPT; DT40 Tdp1-/- hTDP1 cells, no CPT, ATP luminescence, 48 h; Potency, µM (doses to about 46.2 µM), inactives show at the top dose activity change, negative = growth inhibition, most hits filed as inhibitors; actives 15% (n = 420,000); AID 686978, 2013; note: potency is the fitted concentration of half-maximal effect; nearly all actives have a fitted effect of over 55% in size
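Seeded 400 DT40-hTDP1 cells/well (vehicle DMSO, no 20 nM CPT); pinned compounds; ≥48 hr at 37 °C; CellTiter-Glo luminescence as viability measure.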
TDP1 inh – blocks human tyrosyl-DNA phosphodiesterase 1 | AID 485290 | actives 0.28% (n = 350,000) | Q9NUW8 | recombinant TDP1, AlphaScreen DNA substrate cleavage | Potency, µM (top dose mostly 130 µM), inactives show at the highest dose activity change, negative = inhibition, most hits filed as inhibitors; note: potency is the fitted concentration of half-maximal effect; nearly all actives have a fitted effect of over 40% in size
Target sequence (Q9NUW8 whole entry, looked up): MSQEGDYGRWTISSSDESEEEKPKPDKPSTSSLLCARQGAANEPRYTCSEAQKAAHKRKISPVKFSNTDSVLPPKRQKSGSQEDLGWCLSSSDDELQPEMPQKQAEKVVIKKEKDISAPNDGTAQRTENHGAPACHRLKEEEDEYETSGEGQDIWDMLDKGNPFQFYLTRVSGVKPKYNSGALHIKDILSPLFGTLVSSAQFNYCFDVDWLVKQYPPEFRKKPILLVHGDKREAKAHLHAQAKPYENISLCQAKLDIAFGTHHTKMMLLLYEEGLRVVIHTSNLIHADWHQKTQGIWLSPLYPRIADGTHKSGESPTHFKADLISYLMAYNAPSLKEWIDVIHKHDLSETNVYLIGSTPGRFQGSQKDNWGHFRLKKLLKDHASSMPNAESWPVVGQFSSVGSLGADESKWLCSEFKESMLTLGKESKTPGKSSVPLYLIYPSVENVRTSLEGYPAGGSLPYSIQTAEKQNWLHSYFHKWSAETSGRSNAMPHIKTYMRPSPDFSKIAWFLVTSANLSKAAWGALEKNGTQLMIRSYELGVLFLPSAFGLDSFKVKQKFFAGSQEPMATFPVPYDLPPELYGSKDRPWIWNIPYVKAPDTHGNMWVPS
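Tdp1 1 nM final; 15 min RT w/ cpd; substrate 15 nM, 5 min; beads 10 ug/ml, 10 min; AlphaScreen read. Neg ctrl: no enzyme.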
Giardia killer – Giardia lamblia killing; actives 0.15% (n = 340,000); activity change, % at 7.66 µM, hits read low; Giardia lamblia trophozoite viability; AID 540267; in the data active = activity change below about -80%; inconclusive = between about -30% and that limit;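 note: parasites exposed to compound for two days anaerobically before the ATP read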
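Killing of trophozoites was scored by loss of ATP luminescence after a 48 hrs anaerobic exposure to compounds at 37 deg C, using 100 cells per well.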
DT40 TDP1 CPT – DT40-hTDP1 cell growth loss with CPT. chicken DT40 Tdp1-/-;hTDP1 cells + 20 nM CPT, ATP luminescence, 48 h. Potency, µM (series often up to 46.2 µM), for the others: at the highest dose activity change, negative = growth inhibition, most hits filed as inhibitors. actives 12% (n = 420,000). AID 686979; note: potency is the fitted concentration of half-maximal effect; nearly all actives have a fitted effect of over 55% in size
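Chicken DT40 Tdp1-/- cells stably complemented with human TDP1 were seeded at 400 cells/well in medium containing 20 nM camptothecin, exposed to pin-transferred compounds, and grown at 37 °C for at least 48 hr. Viability was read as ATP luminescence.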
Starred values were filed as active, the others as inactive; ? = inconclusive; . = no result shown. Only some compounds are listed: those with a hit (about 19% of all), similar ones and a draw of the others. Unless noted, calls come from the whole dose curve; as a rule, active = well fitted curve in the direction sought with a large enough effect; inconclusive = small, poorly fitted or top-dose-only effect, or another doubt; inactive = no such curve, though single readings can be large; an effect the other way counts as inactive or inconclusive. % is set by controls: 0 for no effect and ±100 for the full control effect.

SMILES | ELG1 DNA repair | IL-1B inflam inh | TDP1 cell noCPT | TDP1 inh | Giardia killer | DT40 TDP1 CPT
COc1ccccc1C(=O)NC1(C(F)(F)F)C(=O)Nc2c1c(=O)[nH]c(=O)n2-c1ccc(F)cc1 (stereo not given) | . | . | . | 2% | . | .
CN(C)c1ccc(C(=S)N2CCCC2)cc1Br | 10% | 9 | ? | . | 9 | ?
CN(C)c1ccc(C(C(=O)NC2CCCCC2)N(Cc2ccco2)C(=O)c2snc(C(N)=O)c2N)cc1 (stereo not given) | ? | -72* | 9.2µM* | 14% | 13 | ?
COc1ccc(NC(=O)N2CCC3(CC2)CCN(S(=O)(=O)c2ccccc2)CC3)cc1 | . | . | ? | . | . | -8%
Cc1ccnc(NS(=O)(=O)c2ccc(NC(=O)C3C4C=CC(C4)C3C(=O)O)cc2)n1 (stereo not given) | -4% | 12 | 21% | 50µM* | 11 | -1%
CCOC(=O)C1(CC2CCCCO2)CCN(Cc2ccccc2-c2ccco2)CC1 (stereo not given) | 1% | 40 | 21µM* | 0% | -6 | ?
COc1ccc(CNC(=O)C(c2ccccc2F)N(C(=O)c2csnn2)C2CC2)cc1 (stereo not given) | ? | -7 | ? | -3% | 0 | 21µM*
S=C(NCCc1ccc(Cl)cc1)NC1CCCCC1 | ? | -94* | ? | 0% | -5 | ?
COc1ccc(/C=C2\SC(=O)N(CC(=O)Nc3cccnc3)C2=O)cc1OC | ? | -14 | ? | -3% | -2 | ?
CC(=O)c1ccc(OCc2cc(C(=O)N3CCCCC3c3cccnc3)no2)cc1 (stereo not given) | ? | ? | 18µM* | 5% | 1 | 21µM*
CC(=O)NCCNc1ccnc(-c2ccccc2C)n1 | . | . | 17% | . | . | -3%
Cc1cccc(NC(=O)Cn2c(=O)oc3ccccc32)c1 | ? | -6 | ? | -1% | 1 | ?
CCOC(=O)C(NC(=O)CC(C)C)(Nc1sc(C)c(CC)c1C#N)C(F)(F)F (stereo not given) | -3% | 22 | ? | 3% | 4 | ?
O=C(Nc1cccc(S(=O)(=O)N2CCCCC2)c1)c1cc(=O)[nH]c2ccccc12 | 26µM* | ? | 18µM* | 6% | -7 | 23µM*
FC(F)(F)c1ccc(C2Nc3cccc4cccc(c34)N2)cc1 | 3% | -10 | ? | 1% | 5 | ?
O=C(Nc1ccccc1O)c1ccccc1O | ? | -9 | ? | 2% | -26 | ?
NC(=O)c1cc([N+](=O)[O-])ccc1NCc1cccnc1 | ? | 28 | ? | 0% | -11 | -26%
CCOC(=O)N1CCN(C(=O)c2ccccc2NC(=O)COc2ccccc2)CC1 | ? | 8 | 16µM* | 5% | -22 | ?
CCCS(=O)(=O)NC(=O)C1(C)CCCN(C(=O)c2c(F)ccc(C)c2F)C1 (stereo not given) | . | 36 | -7% | . | . | -2%
C#Cc1cccc(Nc2ncnc3cc(OCCOC)c(OCCOC)cc23)c1 | . | . | 13µM* | 6% | . | ?
O=C(CSc1nc2c(c(=O)[nH]1)CCC2)Nc1cc(C(F)(F)F)ccc1Cl | . | . | -24% | 3% | . | 2%
CCC(=O)c1ccc(OCC(=O)N2CCN(S(=O)(=O)c3ccc(Cl)s3)CC2)cc1 | -11% | 8 | ? | -3% | -18 | ?
Cc1ccc(S(=O)(=O)N/N=C\c2cn(-c3ccccc3)nc2-c2ccccc2)cc1 | 27% | -8 | -3% | 9% | -6 | 2%
COc1ccc2c(c1)c1c(c(=O)n(-c3ccccc3)c(=O)n1CC(=O)Nc1ccc(C)c(C)c1)n2C | . | . | 0% | 0% | . | 0%
COc1ccc(CCN(C)Cc2c(O)ccc3cc(Br)ccc23)cc1OC | -2% | -94* | -23% | . | 8 | ?
SMILES | ELG1 DNA repair | IL-1B inflam inh | TDP1 cell noCPT | TDP1 inh | Giardia killer | DT40 TDP1 CPT
O=C1CCC(C(=O)OCC(=O)N2N=C3/C(=C\c4ccccc4)CCCC3C2c2ccccc2)N1 (stereo not given) | . | 8 | 21µM* | . | 14 | ?
COc1cc(C(CC(=O)Nc2ccc(Br)cn2)N2Cc3ccccc3C2=O)cc(OC)c1OC (stereo not given) | . | . | ? | 6% | . | ?
Cc1cccc2c1cnn2C(=O)CCC(=O)NCc1ccc(F)cc1 | 2% | 7 | 0% | . | -19 | -16%
O=C1NC(Cc2ccccc2)C(=O)N1Cc1ccccc1 (stereo not given) | . | -7 | -18% | . | -3 | 4%
CCc1ccc(-c2ccc(SCC(=O)Nc3nnc(C)s3)nn2)cc1 | ? | 4 | -9% | -1% | -24 | -17%
COc1ccc(OC)c(/C=C/C(=O)c2ccc3c(c2)OCCO3)c1 | -15% | -101* | ? | . | -26 | ?
CCc1nonc1NC(=O)c1oc2cc(C)c(Cl)cc2c1C | 23% | 17 | 9.2µM* | 2% | 19 | ?
CC(Sc1ccc(Cl)cc1)C(=O)NNC(=O)c1ccccc1O (stereo not given) | ? | 163 | 7.3µM* | 3% | 8 | 16µM*
C=CCn1c(C)cc(C(=O)CN2C(=O)NC3(CCCc4ccccc43)C2=O)c1C (stereo not given) | ? | -22 | ? | 4% | 1 | ?
Cc1cnc(C(=O)Nc2ccc(N3CCN(C(=O)OC(C)(C)C)CC3)cc2)cn1 | ? | 50 | 2.3µM* | 2% | -27 | 4.6µM*
CCOC(=O)C1(CCOc2ccccc2)CCN(Cc2cccc(OCCO)c2)CC1 | ? | -15 | ? | . | 31 | ?
O=C(/C=C/c1cccc([N+](=O)[O-])c1)NCc1ccc2c(c1)OCO2 | 6% | -3 | -16% | 3% | 11 | -13%
O=C(N/N=C\c1ccc(Cl)s1)c1ccc(Cn2cccn2)o1 | 17% | -16 | ? | 5% | -1 | ?
COC(=O)[C@@]1(Cc2ccc(F)cc2)[C@H]2c3cc(C(=O)N4CCCC4)n(Cc4cccc5ccccc45)c3C[C@H]2CN1C(=O)c1ccccc1 | . | . | . | 14% | . | .
C[C@H](CO)N1C[C@H](C)[C@@H](CN(C)S(=O)(=O)c2ccc(F)cc2)Oc2ccc(NC(=O)C3CCCCC3)cc2C1=O | -3% | -23 | 16µM* | 1% | -5 | ?
O=c1c2cc(Br)ccc2nc(-c2ccc([N+](=O)[O-])cc2)n1O | ? | 35 | -109% | 6% | -2 | ?
CCCCNC(=O)C1(C)CCCCN1Cc1ccc(OCc2ccccc2)cc1 (stereo not given) | . | -25 | 21µM* | . | . | 21µM*
CCOC(=O)c1cnc2c(c(C)nn2CC)c1NCCN1CCOCC1 | -10% | -24 | ? | 0% | -21 | -16%
COc1cc(OC)cc(C(=O)c2c(C)c(C#N)c3ccccn23)c1 | -15% | 30 | 2.3µM* | . | -13 | 2.3µM*

Screening results from PubChem BioAssay.
